Results: PubChem BioAssay (NCI)
The panel holds about 83,000 compounds, 20% with a hit somewhere; the sample as a whole holds those more often.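 Cell lines were cultured in 96-well plates, exposed to a single compound concentration, and assessed for percent growth 48 hours later.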 A number with no mark means an inactive call. The source made the active and inactive calls. The calls were made as follows: active = growth percent below 10; inactive = the rest.

Legend:
Test in all cases: NCI-60 one-dose screen, 48 h (100 = growth as untreated, 0 = no growth, -100 = all killed)
Conditions in all cases: 10 µM unless noted
[1] = tested on: SR leukemia
[2] = tested on: RPMI-8226 leukemia
[3] = tested on: OVCAR-8 ovarian
[4] = tested on: OVCAR-5 ovarian
[5] = tested on: OVCAR-4 ovarian
[6] = tested on: SK-OV-3 ovarian
[7] = tested on: IGROV1 ovarian
[8] = tested on: OVCAR-3 ovarian
[9] = tested on: HS 578T breast
[10] = tested on: NCI/ADR-RES ovarian

In the case of `CCCCCCCCCCCCCCCCNCCC[C@@H](C)[C@H]1CC[C@H]2[C@@H]3[C@H](OCCCN)C[C@@H]4C[C@H](OCCCN)CC[C@]4(C)[C@H]3C[C@H](OCCCN)[C@]12C`, the growth [1] was 2.63% (active), the growth [2] was -15.4% (active) and the growth [3] was -48.9% (active). For the same compound, the growth [4] was -3.67% (active), the growth [5] was -37.1% (active) and the growth [6] was -45.7% (active). For the same compound, the growth [7] was -41.8% (active), the growth [8] was -10.5% (active) and the growth [9] was -34% (active). The growth [10] was -60.6% (active).

`COC1/C=C\OC2(C)Oc3c(C)c(O)c4c(O)c(c(CN(C)CCO)c(O)c4c3C2=O)NC(=O)/C(C)=C\C=C/C(C)C(O)C(C)C(O)C(C)C(OC(C)=O)C1C` (stereo not given) showed a growth [1] of 91.2%, a growth [2] of 86.4% and a growth [3] of 90.7%. For the same compound, the growth [4] was 91.7%, the growth [5] was 84.5% and the growth [6] was 96.6%. For the same compound, the growth [7] was 95.9%, the growth [8] was 111% and the growth [9] was 104%. For the same compound, the growth [10] was 103%.

Work on `c1ccc(-c2nc(N3CCOCC3)c3c4c(sc3n2)CCCCC4)nc1` yielded a growth [1] of 59.6%, a growth [2] of 35.5% and a growth [3] of 81.2%. It also gave a growth [4] of 58.3%, a growth [5] of 51% and a growth [6] of 32.9%. For the same compound, the growth [7] was 24%, the growth [8] was 74.2% and the growth [9] was 65%. For the same compound, the growth [10] was 27.3%.

`CC/C=C\C[C@H](O)C/C=C1/C(=O)C=C[C@@H]1C/C=C\CCCC(N)=O` was tested, and the growth [1] was -27% (active), the growth [2] was 6.43% (active) and the growth [3] was 11.6%. It also gave a growth [4] of 29.8%, a growth [5] of 56.4% and a growth [6] of 10.9%. The growth [7] was 10.4%, the growth [8] was 3.26% (active) and the growth [9] was 55.2%. It also gave a growth [10] of 10.7%.

In the case of `COc1ccc(C/C(C)=C(\c2ccc(OCCN3CCCCCC3)cc2)c2ccc(OC(=O)C3CCCCC3)cc2)cc1`, the growth [1] was 3.43% (active), the growth [2] was 40.1% and the growth [3] was 68.9%. For the same compound, the growth [4] was 81.9%, the growth [5] was 71.7% and the growth [6] was 77.8%. The growth [7] was 52.3%, the growth [8] was 63.5% and the growth [9] was 51.6%. For the same compound, the growth [10] was 73.5%.

For `COc1cc(OC)c(/C=C/c2cc[n+](C)c3ccccc23)c(OC)c1`, the growth [1] was -16.8% (active), the growth [2] was -2.59% (active) and the growth [3] was -8.8% (active). The growth [4] was 49.4%, the growth [5] was 13.6% and the growth [6] was -10.8% (active). The growth [7] was 6.79% (active), the growth [8] was -26.6% (active) and the growth [9] was 18.8%. For the same compound, the growth [10] was 91.3%.

`Cn1c2ccccc2c2c3[nH]c(=O)[nH]c(=O)c3c3c4ccccc4n(C)c3c21` gave a growth [1] of 13.7%, a growth [2] of 33.1% and a growth [3] of 31.3%. For the same compound, the growth [4] was 23.8%, the growth [5] was -10.1% (active) and the growth [6] was 48.6%. For the same compound, the growth [7] was 22.5%, the growth [8] was 4.89% (active) and the growth [9] was -7.29% (active). It also gave a growth [10] of 32.2%.

Work on `COc1ccc(/C=N\NC(=O)c2ccncc2)cc1O` yielded a growth [1] of 95.7%, a growth [2] of 104% and a growth [3] of 98.5%. For the same compound, the growth [4] was 110%, the growth [5] was 87.8% and the growth [6] was 87.8%. It also gave a growth [7] of 98.4%, a growth [8] of 104% and a growth [9] of 110%. It also gave a growth [10] of 102%.

With `COc1cccc(/C=C2/C(=O)N(Cc3ccco3)SC2=S)c1OC` the growth [1] was -0.493% (active), the growth [2] was 74.2% and the growth [3] was 81.1%. It also gave a growth [4] of 103%, a growth [5] of 102% and a growth [6] of 97.8%. It also gave a growth [7] of 104%, a growth [8] of 110% and a growth [9] of 109%. It also gave a growth [10] of 103%.

In the case of `CC(=O)Oc1cc2cnc3c4cc(OC(C)=O)c(OC(C)=O)cc4ccc3c2cc1OC(C)=O`, the growth [1] was -8.28% (active), the growth [2] was 12.8% and the growth [3] was -22.1% (active). For the same compound, the growth [4] was 54.6%, the growth [5] was -4.13% (active) and the growth [6] was 26.9%. The growth [7] was -12.8% (active), the growth [8] was -3.27% (active) and the growth [9] was 28.1%. It also gave a growth [10] of 13.3%.

Work on `O=c1c(/C=C/c2ccco2)nnc(SCCN2CCOCC2)n1/N=C/c1ccc([N+](=O)[O-])cc1` yielded a growth [1] of 33.6%, a growth [2] of 67% and a growth [3] of 94%. For the same compound, the growth [4] was 103%, the growth [5] was 97.2% and the growth [6] was 95%. It also gave a growth [7] of 82.8%, a growth [8] of 108% and a growth [9] of 96.9%. The growth [10] was 101%.

`COc1cnc2c(c1)C(=O)c1c-2n(CCCBr)c(=O)c2cc([N+](=O)[O-])ccc12` was tested, and the growth [1] was 7.47% (active), the growth [2] was -12.9% (active) and the growth [3] was 2.09% (active). For the same compound, the growth [4] was 5.53% (active), the growth [5] was 5.15% (active) and the growth [6] was 8.4% (active). For the same compound, the growth [7] was 2.21% (active), the growth [8] was -44.1% (active) and the growth [9] was 36.9%. For the same compound, the growth [10] was 11.6%.

In the case of `O=[N+]([O-])c1cccc(-c2nc3sccn3c2-c2ccnc(NCCNS(=O)(=O)c3ccc(C(F)(F)F)cc3)n2)c1`, the growth [1] was 39.2%, the growth [2] was 4.8% (active) and the growth [3] was 26.1%. It also gave a growth [4] of 87.4%, a growth [5] of 31.2% and a growth [6] of 74%. The growth [7] was 27.1%, the growth [8] was 40.5% and the growth [9] was 66.4%. The growth [10] was 26.9%.

With `COc1ccc(-c2nn(-c3ccccc3)cc2/C=C/C(=O)OCc2cn(-c3ccc(F)c(Cl)c3)nn2)cc1` the growth [1] was 88.3%, the growth [2] was 75.2% and the growth [3] was 80.1%. It also gave a growth [4] of 106%, a growth [5] of 66.9% and a growth [6] of 85.3%. It also gave a growth [7] of 86.2%, a growth [8] of 68.2% and a growth [9] of 88%. For the same compound, the growth [10] was 73.9%.

`CNC(=O)c1cc(Oc2ccc3nc(NC(=O)Nc4ccc(CN5CCOCC5)c(C(F)(F)F)c4)sc3c2)ccn1` was tested, and the growth [1] was -0.0928% (active), the growth [2] was 5.34% (active) and the growth [3] was 18%. The growth [4] was 38.6%, the growth [5] was 20% and the growth [6] was 79.1%. The growth [7] was 40%, the growth [8] was 6.85% (active) and the growth [9] was 47.3%. For the same compound, the growth [10] was 4.65% (active).

`O=C(O)c1cn(C2CC2)c2cc(N3CCN(Cc4nc5c(cnn5-c5ccc([N+](=O)[O-])cc5)c(=O)[nH]4)CC3)c(F)cc2c1=O` was tested, and the growth [1] was 97.5%, the growth [2] was 98% and the growth [3] was 99.9%. The growth [4] was 103%, the growth [5] was 91.9% and the growth [6] was 105%. The growth [7] was 94.2%, the growth [8] was 112% and the growth [9] was 105%. It also gave a growth [10] of 106%.

In the case of `Cc1cc(N/N=C/c2nc(-c3ccc(Cl)cc3)oc2C)c2cc(Cl)ccc2n1`, the growth [1] was -6.42% (active), the growth [2] was -35.5% (active) and the growth [3] was 10.4%. The growth [4] was 87.2%, the growth [5] was -84.5% (active) and the growth [6] was 100%. The growth [7] was 66.3%, the growth [8] was -34.3% (active) and the growth [9] was 73.1%. It also gave a growth [10] of 18%.

For `Nc1cccc(-c2nc3sccn3c2-c2ccnc(NCCCNS(=O)(=O)c3ccc(C(F)(F)F)cc3)n2)c1`, the growth [1] was 15.5%, the growth [2] was -29.7% (active) and the growth [3] was 7.14% (active). The growth [4] was 40.9%, the growth [5] was -1% (active) and the growth [6] was 23.8%. For the same compound, the growth [7] was 4.78% (active), the growth [8] was 6.08% (active) and the growth [9] was 12.3%. For the same compound, the growth [10] was 0.058% (active).

With `CCOC(=O)c1c2c(n3ccc(NC(=O)CCN4CCOCC4)cc13)C(=O)c1ncccc1C2=O` the growth [1] was -2.96% (active), the growth [2] was 31.8% and the growth [3] was 48%. For the same compound, the growth [4] was 88.9%, the growth [5] was 37% and the growth [6] was 36.6%. The growth [7] was 31.3%, the growth [8] was 4.63% (active) and the growth [9] was 52%. For the same compound, the growth [10] was 40.5%.

`Oc1cc(O)c2c(=S)cc(-c3ccc(Cl)cc3)oc2c1` was tested, and the growth [1] was 36.1%, the growth [2] was -4.71% (active) and the growth [3] was 35%. For the same compound, the growth [4] was 60.3%, the growth [5] was 6.46% (active) and the growth [6] was 61.8%. It also gave a growth [7] of 26.1%, a growth [8] of 17.6% and a growth [9] of 40.5%. The growth [10] was 25.5%.

Compound `Cc1cc(=O)oc2cc(Oc3nc(-c4cccs4)cn4c(-c5cccs5)cnc34)ccc12` has a growth [1] of 45.6%, a growth [2] of 70.3% and a growth [3] of 52.5%. The growth [4] was 93.8%, the growth [5] was 54.1% and the growth [6] was 90.6%. For the same compound, the growth [7] was 79.2%, the growth [8] was 68% and the growth [9] was 67.6%. For the same compound, the growth [10] was 53.4%.

In the case of `C=C1C(=O)O[C@H]2[C@H]1CC/C(Cn1cc(Cc3c[nH]c4ccccc34)nn1)=C\CC[C@@]1(C)O[C@@H]21`, the growth [1] was -5.78% (active), the growth [2] was -26% (active) and the growth [3] was 0.832% (active). It also gave a growth [4] of 76.2%, a growth [5] of 43.8% and a growth [6] of 97.1%. For the same compound, the growth [7] was 40.2%, the growth [8] was -28.3% (active) and the growth [9] was 73.5%. It also gave a growth [10] of 85.8%.

In the case of `CCC(=O)Oc1ccc(/C(=C(\C)c2ccccc2)c2ccc(OCCN(CC)CC)cc2)cc1`, the growth [1] was 43.9%, the growth [2] was 68.2% and the growth [3] was 87.9%. For the same compound, the growth [4] was 91.7%, the growth [5] was 87.5% and the growth [6] was 91.4%. It also gave a growth [7] of 92.7%, a growth [8] of 97.8% and a growth [9] of 51.9%. It also gave a growth [10] of 93%.

For `C(=N\Nc1nnn(Cc2ccccc2)n1)/c1ccccc1`, the growth [1] was 17.2%, the growth [2] was 31.2% and the growth [3] was 39.8%. It also gave a growth [4] of 93.1%, a growth [5] of 79.4% and a growth [6] of 35.9%. For the same compound, the growth [7] was 50.4%, the growth [8] was -38.1% (active) and the growth [9] was 36.5%. The growth [10] was -0.167% (active).

Work on `Clc1ccc(-c2nnc(COc3ccccc3Cl)o2)cc1` yielded a growth [1] of 83.3%, a growth [2] of 88.7% and a growth [3] of 76.6%. The growth [4] was 83.1%, the growth [5] was 39.8% and the growth [6] was 95.7%. It also gave a growth [7] of 83.6%, a growth [8] of 81.6% and a growth [9] of 62%. The growth [10] was 66.8%.

`CCN(CC)CCCC(C)NCCCNc1cccc2cccnc12` (stereo not given) gave a growth [1] of 91%, a growth [2] of 96.9% and a growth [3] of 91.9%. For the same compound, the growth [4] was 125%, the growth [5] was 83.2% and the growth [6] was 89.2%. For the same compound, the growth [7] was 99.7%, the growth [8] was 89.8% and the growth [9] was 105%. It also gave a growth [10] of 92.3%.

Compound `COCCCNc1nc(NC(=O)c2ccc(F)cc2C)cc(-c2cccnc2)n1` has a growth [1] of 110%, a growth [2] of 90.2% and a growth [3] of 91.6%. For the same compound, the growth [4] was 106%, the growth [5] was 117% and the growth [6] was 108%. For the same compound, the growth [7] was 109%, the growth [8] was 106% and the growth [9] was 94%. The growth [10] was 94.2%.
